Among the data in PubChem BioAssay are fold change permeability values, retold here.

Values without a mark were called inactive. The source made the active and inactive calls. Rule as the data show it: active = fold change permeability below about 0.7 or above about 1.3; inactive = in between. Residues, ends and D or L forms follow the SMILES beside them. *: point of attachment. Cbz = O=C(OCc1ccccc1)*

The nature of this test: modulators of brain endothelial barrier permeability, primary screen, cell-based, FITC-avidin fluorescence, HTS (AID 1963498). Also: test concentration not given here. Particulars: actives lie on both sides.
On to `CCC(=O)NS(=O)(=O)c1ccc(-c2c(-c3ccccc3)noc2C)cc1`, for which the fold change permeability was 0.9.

Regarding `O=c1c(O)c(-c2ccc(O)cc2O)oc2cc(O)cc(O)c12`, the fold change permeability was 0.7 (active).

Take `O=c1[nH]c2ccccc2n1CCN1CCN(c2cccc(C(F)(F)F)c2)CC1`: the fold change permeability is 1.5 (active).

With `CCCCCOC(=O)Nc1nc(=O)n([C@@H]2O[C@H](C)[C@@H](O)[C@H]2O)cc1F`, the fold change permeability was 1.4 (active).

Consider `COc1cc(C[C@H](C)[C@H](C)Cc2ccc3c(c2)OCO3)ccc1O`, for which the fold change permeability was 1.7 (active).

Turning to `CN(C)c1ccc(/C=C2\C(=O)Nc3ccccc32)cc1`, the fold change permeability is 1.6 (active).

Consider `COc1ccc(-c2cc3ncc(C)n3c(Nc3ncccc3C(N)=O)n2)cc1OC`, for which the fold change permeability is 1.6 (active).

In the case of `COCCOC(=O)C1=C(C)NC(C)=C(C(=O)OC(C)C)C1c1cccc([N+](=O)[O-])c1` (centres undefined), the fold change permeability was 0.7 (active).

Regarding `CN1C(=O)c2sccc2N(C)c2nc(Nc3ccc(S(N)(=O)=O)cc3)ncc21`, the fold change permeability is 1.8 (active).

Consider `C[C@H](CSC(=O)c1ccccc1)C(=O)N1C[C@@H](Sc2ccccc2)C[C@H]1C(=O)O`, for which the fold change permeability is 1.

Regarding `CCCn1c(=O)c2[nH]c(C3CCCC3)nc2n(CCC)c1=O`, the fold change permeability is 1.5 (active).

Turning to `Oc1ccc2c(c1)CC[C@H](c1ccccc1)[C@@H]2c1ccc(OCCN2CCCC2)cc1`, the fold change permeability is 1.3 (active).

`c1ccc2c(c1)CCCC2C1=NCCN1` (centres undefined): the fold change permeability is 0.7 (active).

`O=C(Nc1nc2ccccc2n1CCN1CCOCC1)c1cccc([N+](=O)[O-])c1`: the fold change permeability is 1.9 (active).

Consider `N[C@@H](C(=O)N[C@@H]1C(=O)N2C(C(=O)O)=C(Cl)CS[C@H]12)c1ccccc1`, for which the fold change permeability is 0.9.

`NC1C=CC=C(C(=O)O)C1` (centres undefined): the fold change permeability is 0.9.

For the compound `O=C(O)c1cc(=O)cc(C(=O)O)[nH]1`, the fold change permeability was 0.8.

For the compound `c1ccc2c(CC3=NCCN3)cccc2c1`, the fold change permeability is 0.9.

Regarding `COc1ccc(C2CNC(=O)C2)cc1OC1CCCC1` (centres undefined), the fold change permeability is 1.1.

Consider `O=c1cc(-c2ccc(O)cc2)oc2cc(O)cc(O)c12`, for which the fold change permeability is 1.2.

Regarding `Cn1cc(C2=C(c3ccc(Cl)cc3Cl)C(=O)NC2=O)c2ccccc21`, the fold change permeability was 3.6 (active).

Take `O=C(CCNNC(=O)c1ccncc1)NCc1ccccc1`: the fold change permeability was 0.8.

With `CC(C)[C@H](NC(=O)OCc1ccccc1)C(=O)N[C@H](C=O)Cc1ccccc1` (Cbz-Val-Phe-aldehyde), the fold change permeability was 1.4 (active).

As to `CO[C@@]1(NC(=O)CSCC#N)C(=O)N2C(C(=O)O)=C(CSc3nnnn3C)CS[C@@H]21`, the fold change permeability was 0.9.

For the compound `NCCCNCCSP(=O)(O)O`, the fold change permeability is 0.9.

Take `c1ccc(Cn2c(NCc3ccco3)nc3ccccc32)cc1`: the fold change permeability was 1.6 (active).

In the case of `COc1cc2c[n+](C)c3c4cc5c(cc4ccc3c2cc1OC)OCO5`, the fold change permeability was 1.1.

`N[C@@H](CC(=O)N1CCN(C(c2ccc(F)cc2)c2ccc(F)cc2)CC1)C(=O)N1Cc2ccccc2C1`: the fold change permeability is 1.1.

For the compound `COc1cc([C@@H]2c3cc4c(cc3[C@@H](O[C@@H]3O[C@@H]5CO[C@@H](C)O[C@H]5[C@H](O)[C@H]3O)[C@H]3COC(=O)[C@H]23)OCO4)cc(OC)c1O`, the fold change permeability was 0.9.

Take `Cc1cccc(-c2[nH]c(C(C)(C)C)nc2-c2ccc3nccnc3c2)n1`: the fold change permeability was 1.4 (active).

For the compound `NCCCC(N)(C(=O)O)C(F)F` (centres undefined), the fold change permeability is 0.8.

For the compound `Nc1ccc(S(=O)(=O)Nc2ccnn2-c2ccccc2)cc1`, the fold change permeability was 1.2.

Consider `CCOC(=O)C12CC1/C(=N\O)c1ccccc1O2` (centres undefined), for which the fold change permeability is 1.2.

Regarding `CC(=O)N[C@@H](CS)C(=O)O`, the fold change permeability is 1.1.

`N#CSCC(=O)c1ccc(O)c(O)c1`: the fold change permeability is 1.1.

With `Cc1ccc(=O)n(-c2ccccc2)c1`, the fold change permeability is 1.

As for `O=C(O)/C=C1\CCCc2ccccc2C1O` (centres undefined), the fold change permeability was 0.8.

As for `CN(C)CCC(c1ccc(Cl)cc1)c1ccccn1` (centres undefined), the fold change permeability was 1.1.

Consider `CC(C)(CN1C(=O)C(Cl)=C(Cl)C1=O)CN1C(=O)C(Cl)=C(Cl)C1=O`, for which the fold change permeability was 1.1.
